Bioassay records (PubChem)
WT yeast gro inh – growth inhibition of WT yeast, mitochondrial fusion screen; mitochondrial fusion phenotypic screen, WT strain; inhibition, % at 10 µM; 190,000 tested, 2.1% active; in the data active means inhibition above about 58%; tested in S. cerevisiae
Insulin prom inh – TRM-6 insulin promoter activity inhibition; 130,000 tested, 0.9% active; inhibition, % at 2 µM; AID 1273; TRM-6 cells (human fetal islet line), insulin promoter-eGFP reporter, imaging; reporter expression induced with tamoxifen;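 active means inhibition above the mean plus 3 SD, with well images judged a real hit on visual review, cut at about 60% in these data, passing the limit was not always enough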
Insulin prom up – MIN6 insulin promoter up-regulation. MIN6 insulin promoter-GFP reporter, high-content imaging; stronger effect = higher value. 190,000 tested, 0.3% active. z-score at 5 µM;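 active means z-score above 3 at 5 µM with at least 500 cells counted in the well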
Lmaj promast – Leishmania major promastigote growth inhibition; 200,000 tested, 9% active; inhibition, % at 10 µM; AID 1063; Leishmania major promastigotes, resazurin fluorescence viability; in the data active means inhibition above about 50%;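 further: promastigotes grown with compound for 44 hours at 28 °C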
Autophagy mod – modulators of autophagy. MEF GFP-LC3 puncta imaging; test concentration mostly 10 µM. calls only at 10 µM (by protocol). 190,000 tested, 0.98% active. AID 463193;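 active means percentage of spot-positive cells more than 3 SD above its plate mean, without a fluorescence outlier flag or 80% toxicity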;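 further: spot-positive cell cutoff set from DMSO-treated cells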
* = called active by the depositor; i = inactive; / = no result given; + = active, no number. In the library only some 11% were active in any assay of this set; here they are far more common.

SMILES	WT yeast gro inh	Insulin prom inh	Insulin prom up	Lmaj promast	Autophagy mod
COc1cccc(NC(=O)C2CC(=O)n3cnnc3S2)c1 (stereo not given)	15	-29	0.74	4	i
O=C(O)CC1(O)C(=O)N(Cc2ccccc2)c2ccccc21 (stereo not given)	-10	/	0.69	-4	i
CC(=O)Nc1ccc(N2CCc3c(C)c(C#N)c4nc5ccccc5n4c32)cc1	5	-69	3.8*	36	+
CCCCCCN=C1CC(C)(C)CC(=O)/C1=C(/O)CCC	/	/	-0.52	/	/
CC(C)(C)n1nnnc1C(c1cccnc1)N1CCN(C(=O)c2ccco2)CC1 (stereo not given)	-3	67	/	68*	i
CSc1cccc(CN2CCC(CO)(Cc3ccccc3)CC2)c1	2	/	0.02	88*	i
COc1ccc(C(=O)c2ccc(CC(=O)O)s2)cc1	-9	/	-2.6	-8	i
CNc1cc(CSC)nc(SCc2ccc(Cl)cc2Cl)n1	85*	3	-0.6	11	i
O=S(=O)(Cc1ccccc1Cl)N1CCN(Cc2ccc3c(c2)OCO3)CC1	-20	-3	/	96*	i
CCn1nc(C)c(CN2CCc3c([nH]c4ccccc34)C2c2ccc(F)c(OC)c2)c1C (stereo not given)	34	/	-4.9	74*	i
Cc1ccc2sc(NNC(=O)C3COc4ccccc4O3)nc2c1C (stereo not given)	67*	-76	0.83	45	i
CC1(C)C2([N+](=O)[O-])CN3CC1([N+](=O)[O-])CN(C2)C3c1ccc(O)c(O)c1 (stereo not given)	/	/	0.02	/	/
CCC(C)NS(=O)(=O)c1ccc(S(=O)(=O)N(CCc2ccc(OC)c(OC)c2)Cc2cccs2)cc1 (stereo not given)	19	-13	0.11	55*	i
O=C(Nc1ccc(N2C(=O)CCC2=O)cc1Cl)c1cccs1	-19	/	0.33	-5	i
CN(c1ccc(C(=O)Nc2ccc(CC#N)cc2)cc1)S(C)(=O)=O	-9	36	0.43	-9	i
S=C(Nc1cccc(Cl)c1)NC1CC2CCCC(C1)N2C1CCCC1 (stereo not given)	-7	-59	-0.03	73*	i
CCOC(=O)c1c(C)nc2ccccc2c1-c1ccccc1	-6	/	0.37	-2	i
CCOC(=O)N1CCC(NC(=O)c2ccccc2C(=O)O)CC1	/	/	-0.1	/	/
O=C(NCC1CCCO1)c1ccccc1 (stereo not given)	-10	3	0.83	-8	i
CCNC(=O)CN(c1ccc(CC)cc1)S(C)(=O)=O	2	25	0.9	-1	i
Cc1cccc(NC(=O)CCN2CCOCC2)c1	1	/	0.61	12	i
CCN(CC)S(=O)(=O)c1ccc(N2CCCC2)c(NS(=O)(=O)c2ccc(F)cc2)c1	0	-3	0.74	60*	i
CN(C)c1ccc(C=Nc2ccc(N(C)C)cc2)cc1	21	-377	0.16	71*	i
CC(C)(C)C(=O)Cn1ncc(N2CCCC2)c(Br)c1=O	3	7	-0.5	-1	i
COc1ccc(CCNC(=O)CSc2ccc(-c3cccs3)nn2)cc1OC	5	38	-0.15	9	i
SMILES	WT yeast gro inh	Insulin prom inh	Insulin prom up	Lmaj promast	Autophagy mod
COc1cccc(NC(=O)N(Cc2ccco2)C(C)c2cccs2)c1 (stereo not given)	-18	-46	-0.6	61*	i
COc1ccc(/C=C2\C(=O)N(c3nc(-c4ccc(Br)cc4)cs3)N=C2c2ccccc2)cc1	/	-42	/	-1	i
CC(C)OC(=O)c1cc2c(=O)[nH]c(C(Cl)(Cl)Cl)nc2o1	9	18	0.44	-4	i
CCOc1ccc(S(=O)(=O)N2CCN(C)CC2)c(C)c1C	-1	-17	0.23	-2	i
COc1cc2cc(C(c3nnnn3C3CCCC3)N3CCCCC3)c(=O)[nH]c2cc1OC (stereo not given)	-13	/	-0.18	-1	i
CC1=C(C(=O)OCc2ccc3c(c2)OCO3)C(c2ccccc2OCc2ccccc2)NC(=O)N1 (stereo not given)	26	3	-0.8	99*	i
COC(=O)c1c(O)cc(C(C)(C)C)n(-c2ccc(F)cc2)c1=O	-14	22	0.01	63*	i
CCN(CC)CCNc1ncnc2c1sc1nc(N3CCCC3)c3c(c12)CC(C)(C)OC3	3	/	-2.2	100*	i
CNC(CC(=O)c1ccc([N+](=O)[O-])cc1)C(Cl)(Cl)Cl (stereo not given)	71	/	0.57	100*	i
O=C(OCCN1C(=O)c2cccc3c(N4CCOCC4)ccc(c23)C1=O)c1ccc(Cl)cc1	21	/	1.2	2	i
C=C1CCN([C@H](C(=O)OCc2cccc(C)c2)C(C)C)S(=O)(=O)c2ccccc21	/	/	-0.9	/	/
CCN1C/C(=C/c2cccc([N+](=O)[O-])c2)C(=O)/C(=C/c2cccc([N+](=O)[O-])c2)C1	88*	100*	0.13	100*	i
O=C(/C=C/c1ccc(Br)cc1)c1ccc(NC(=O)c2ccco2)cc1	29	24	-0.39	88*	i
CC(C)(C)NC(=S)NCc1ccc2c(c1)OCO2	-3	-20	-0.23	56*	i
Cc1cccc(-c2nnc(SCC3CNC(=O)O3)n2-c2ccc(Cl)cc2)c1 (stereo not given)	5	-12	0.02	96*	i
C[n+]1ccccc1N1CCN(c2ccccc2Cl)CC1	12	-36	0.18	48	i
Cc1cc2oc(=O)cc(CN3CCOCC3)c2cc1C	0	-47	-0.18	-3	i
CC(C)c1ccc2c(c1)C(c1ccc(N3CCOCC3)cc1)=NNC(c1cccs1)=N2	40	21	-1.6	83*	i
Cc1c(NC(=O)c2ccccc2N(C)S(=O)(=O)c2ccccc2)c(=O)n(-c2ccccc2)n1C	14	43	1.4	-2	i
Cc1cccc(-[n+]2c(C)cc(C)c3c(=O)[nH]c(=O)[nH]c32)c1	1	/	1.1	-6	i
CCC(C)(C)NC(=O)C(Sc1ccccc1)c1ccccc1 (stereo not given)	5	/	-0.86	19	i
CCCn1c(N2CCN(Cc3ccc(Cl)cc3)CC2)nc2ccccc21	45	/	-0.39	55*	i
NNC(=O)c1ccc2nc(-c3ccc(Br)cc3)cn2c1	71*	33	-0.37	54*	i
O=C(O)Cc1csc(-c2cccc(F)c2)n1	-11	33	0.78	3	i
CCOc1ccccc1N1CC(C(=O)Nc2ccc3c(c2)OCCO3)CC1=O (stereo not given)	6	/	0.47	0	+
O=C(Nc1cccc(F)c1)NC1CCN(Cc2ccccc2)CC1	8	/	-0.99	56*	i
CCC(C)c1ccc(NC(=S)Nc2ccc(OC)cc2C)cc1 (stereo not given)	75*	/	0.94	37	i
